Results taken from PubChem BioAssay AID1224854 (National Center for Advancing Translational Sciences (NCATS), 2016).
Records with an inconclusive call do not appear. Active and inactive are the calls of the source. Calls follow the shape of the dose curve; as a rule, active = well fitted activation curve with a large enough effect; inconclusive = small, poorly fitted or top-dose-only effect; inactive = flat fitted curve, though single readings scatter.

assay: Cell viability assay for measurement of the protective activity of small molecules against cell death caused by Zika virus infection in human astrocytoma cells; settings: SNB-19 Zika virus cytoprotection, ATP luminescence, 72 h; series mostly up to 46.1 µM; protection from virus-induced cell death: at the top concentration
Text: National Center for Advancing Translational Sciences [NCATS] Johns Hopkins University School of Medicine Florida State University Assay Overview: Zika virus infection causes cell death in certain cell types including human neural progenitor cells (hNPCs), astrocytes, and astrocytoma cell line (SNB-19). This cell viability assay measures the ATP content (level) in human astrocytoma cells (SNB-19) using a luminescence readout that is proportional to viable cell numbers. Decrease in the luminescence signal after Zika virus infection indicates the cell death caused by Zika virus. Small molecule inhibitors […] the decreased luminescence signal after Zika virus infection, indicating the protective effect of that small molecule on the cell death caused by Zika virus infection. This observed protective effect of small molecules against Zika virus induced cell death may result from inhibition of virus replication or cellular response to the virus infection.
Assay Protocol Summary: The medium for SNB-19 cells is composed of RPMI 1640 (ATCC, Cat.# 30-2001), 10% fetal bovine serum (FBS) (GE healthcare Life Sciences, Cat.# SH30071.03), and 1% Pen/Strep (Gibco, Cat.# 15140-122). The ATP content assay kit (PerkinElmer, Cat.# 6016731) was used to determine cell viability. The reagent was reconstituted and prepared as described by the manufacturer. Cells were seeded in 384- or 1536-well assay plates and cultured at 37 C with 5% CO2 for 16 to 20 hours. The typical cell seeding density in the 1536-well plate assay is 250 cells/well in 3ul medium for SNB-19 cells in tissue culture treated plates. Compounds were added to cells and incubated for one hour before addition of ZIKV solution to cells (2 FFU/cell). After incubation at 37 C with 5% CO2 for 72 hours, the reagent mixture of the ATP content assay kit was added to each well, followed by incubation at room temperature for 10 minutes. The luminescence intensity of the assay plates was measured using a ViewLux plate reader (PerkinElmer). […] The percentage inhibitions of the decreased cell viability by small molecule inhibitors were then calculated.

**Q.** Which Potency does the source give for O=C1c2ccccc2C(=O)c2c(NCCc3ccc(O)cc3)ccc(NCCc3ccc(O)cc3)c21 here?
**A.** The Potency was 19.5 µM (active).

**Q.** Which Potency does the source give for CC(=O)Nc1ccc([C@H](C)C(=O)Nc2ncc(C(C)C)s2)cc1 here?
**A.** Its Potency is 6.15 µM (active).

**Q.** With CCCCC1C(=O)N(c2ccccc2)N(c2ccc(O)cc2)C1=O (stereo not given) as the compound, how does the Potency read?
**A.** Its Potency is 19.5 µM (active).

**Q.** For CCN(CC)c1ccc(C(=C2C=CC(=[N+](CC)CC)C=C2)c2cc(S(=O)(=O)O)ccc2S(=O)(=O)[O-])cc1, which “protection from virus-induced cell death” value is on record?
**A.** The value was -9.19% (inactive).

**Q.** With Cc1ccc(O)c(-n2nc3ccccc3n2)c1 as the compound, how does the “protection from virus-induced cell death” value read?
**A.** The value was -2.26% (inactive).

**Q.** With [O-][n+]1ccccc1SSc1cccc[n+]1[O-] as the compound, how does the “protection from virus-induced cell death” value read?
**A.** Its value is -20.1% [at 88.3 µM] (inactive).

**Q.** Which “protection from virus-induced cell death” value does the source give for O=C(Nc1ccc(C(=O)O)c(O)c1)c1ccccc1 here?
**A.** Its value is 12.3% (inactive).

**Q.** For COc1cccc(-c2cc(=O)c3ccccc3o2)c1N, which “protection from virus-induced cell death” value is on record?
**A.** The value was -13.9% (inactive).

**Q.** Which “protection from virus-induced cell death” value does the source give for O=C(Nc1cc2cc[nH]c2cn1)c1ccccc1 here?
**A.** Its value is -20.2% (inactive).

**Q.** For O=S(=O)(O)c1ccc2nc(-c3ccccc3)[nH]c2c1, which “protection from virus-induced cell death” value is on record?
**A.** Its value is -10.1% (inactive).

**Q.** For COc1ccc(-c2cc(=O)c3c(O)cc(O)cc3o2)cc1O, which “protection from virus-induced cell death” value is on record?
**A.** Its value is 10.6% (inactive).

**Q.** For CCC(C(=O)O)c1ccc(N2Cc3ccccc3C2=O)cc1 (stereo not given), which “protection from virus-induced cell death” value is on record?
**A.** Its value is -4.15% (inactive).

**Q.** Which “protection from virus-induced cell death” value does the source give for COc1ccnc2c1CCCCC2S(=O)c1nc2ccccc2[nH]1 (stereo not given) here?
**A.** The value was 9.31% (inactive).

**Q.** For CCCC(=O)OC[C@@H](OC(=O)CCC)[C@@H](OC(=O)CCC)[C@H](Cn1c2nc(=O)[nH]c(=O)c-2nc2cc(C)c(C)cc21)OC(=O)CCC, which “protection from virus-induced cell death” value is on record?
**A.** Its value is 6.76% (inactive).

**Q.** With NC(N)=NN=C(/C=C/c1ccc([N+](=O)[O-])o1)/C=C/c1ccc([N+](=O)[O-])o1 as the compound, how does the “protection from virus-induced cell death” value read?
**A.** Its value is -21.8% (inactive).

**Q.** With Cc1csc(NC(=O)c2sc3nc4c(c(C(F)(F)F)c3c2N)CCC4)n1 as the compound, how does the “protection from virus-induced cell death” value read?
**A.** The value was -15% (inactive).

**Q.** Which “protection from virus-induced cell death” value does the source give for COc1cccc(-c2ccc(NC(=O)C3=C(C(=O)O)CCC3)c(F)c2)c1 here?
**A.** The value was -9.15% (inactive).

**Q.** Which “protection from virus-induced cell death” value does the source give for Cc1cccc(/C=C/c2ccccc2)n1 here?
**A.** The value was -0.0925% (inactive).

**Q.** With O=C(O)c1cccc(-c2noc(-c3ccccc3F)n2)c1 as the compound, how does the “protection from virus-induced cell death” value read?
**A.** The value was -13.8% (inactive).

**Q.** With O=c1cc(-c2ccccc2)oc2cc(O)c(O)c(O)c12 as the compound, how does the “protection from virus-induced cell death” value read?
**A.** The value was -7.06% (inactive).

**Q.** For N#CC1(c2ccc(NC(=O)c3cccnc3NCc3ccncc3)cc2)CCCC1, which “protection from virus-induced cell death” value is on record?
**A.** The value was 6.68% (inactive).

**Q.** With O=c1c2ccccc2nc2n1CCc1c-2[nH]c2ccccc12 as the compound, how does the “protection from virus-induced cell death” value read?
**A.** The value was -7.42% (inactive).

**Q.** Which “protection from virus-induced cell death” value does the source give for Oc1ccc(/C=C/c2cc(O)cc(O)c2)cc1 here?
**A.** Its value is -18.6% (inactive).

**Q.** Which “protection from virus-induced cell death” value does the source give for O=C(O)CCC(=O)c1ccc(-c2ccccc2)cc1 here?
**A.** Its value is -4.58% (inactive).

**Q.** Which “protection from virus-induced cell death” value does the source give for c1ccc2[nH]c(-c3cscn3)nc2c1 here?
**A.** Its value is -1.36% (inactive).

**Q.** For CC(C(=O)O)c1ccc(C(=O)c2ccccc2)s1 (stereo not given), which “protection from virus-induced cell death” value is on record?
**A.** Its value is -3.16% (inactive).

**Q.** With C/C(=N\O)c1ccc(OCC(=O)N2CCCCC2)cc1 as the compound, how does the “protection from virus-induced cell death” value read?
**A.** The value was -12.8% (inactive).

**Q.** With Cc1cc(O)c2ccccc2c1O as the compound, how does the “protection from virus-induced cell death” value read?
**A.** Its value is -17.9% (inactive).

**Q.** With O=C(c1ccccc1)c1ccc2n1CCC2C(=O)O (stereo not given) as the compound, how does the “protection from virus-induced cell death” value read?
**A.** Its value is 17.1% (inactive).

**Q.** For O=C(O)[C@H](CC(=O)N1C[C@@H]2CCCC[C@H]2C1)Cc1ccccc1, which “protection from virus-induced cell death” value is on record?
**A.** The value was -0.686% (inactive).

**Q.** Which “protection from virus-induced cell death” value does the source give for O=C1c2ccccc2C(=O)c2c1ccc(O)c2O here?
**A.** The value was 1.15% (inactive).

**Q.** For COc1ccc(NC(=O)/C=C/c2ccc(Cl)cc2)cc1, which “protection from virus-induced cell death” value is on record?
**A.** The value was 6.63% (inactive).

**Q.** With Cc1ccc(C(=O)c2ccc(CC(=O)O)n2C)cc1 as the compound, how does the “protection from virus-induced cell death” value read?
**A.** Its value is 15.6% (inactive).

**Q.** With CC1(C)Cc2c(sc(NC(=S)NC(=O)c3ccccc3)c2C(=O)O)CO1 as the compound, how does the “protection from virus-induced cell death” value read?
**A.** The value was 10.2% (inactive).

**Q.** With O=C(OCc1ccccc1)c1ccc(O)cc1 as the compound, how does the “protection from virus-induced cell death” value read?
**A.** The value was 10.1% (inactive).

**Q.** Which “protection from virus-induced cell death” value does the source give for O=c1c(-c2ccc(O)cc2)coc2cc(OC3O[C@H](CO)[C@H](O)[C@H](O)[C@H]3O)cc(O)c12 (stereo not given in full) here?
**A.** Its value is 8.55% (inactive).

**Q.** With CC(O)=C(C#N)C(=O)Nc1ccc(C(F)(F)F)cc1 as the compound, how does the “protection from virus-induced cell death” value read?
**A.** The value was -10% (inactive).

**Q.** Which “protection from virus-induced cell death” value does the source give for CC(C)c1ccc2oc3nc(N)c(C(=O)O)cc3c(=O)c2c1 here?
**A.** Its value is -20.4% (inactive).

**Q.** Which “protection from virus-induced cell death” value does the source give for C=CCCCCCCCCC(=O)O here?
**A.** Its value is -10.8% (inactive).

**Q.** With Cc1cc(O)c2c(c1)C(=O)c1cc(O)cc(O)c1C2=O as the compound, how does the “protection from virus-induced cell death” value read?
**A.** The value was 7.3% (inactive).
